Where “and” joins values, the source holds several entries; their conditions need not be identical. Equal values may be shown once. About 83,000 compounds went through this panel and 20% of them were active in at least one assay; those are over-represented in the sample as a whole.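 Step 1: grow cells in 96-well plates. Step 2: add test compound at a single concentration. Step 3: incubate 48 h. Step 4: record percent growth.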 Calls of active or inactive are those of the source. The calls were made as follows: active = growth percent below 10; inactive = the rest.
Experiments:
Experiment in all cases: NCI-60 one-dose screen, 48 h (100 = growth as untreated, 0 = no growth, -100 = all killed)
Settings in all cases: 10 µM unless noted
SK-MEL-2 melanoma = system: SK-MEL-2 melanoma
EKVX NSCLC = system: EKVX NSCLC
SN12C renal = system: SN12C renal
UO-31 renal = system: UO-31 renal
ACHN renal = system: ACHN renal
CAKI-1 renal = system: CAKI-1 renal
A498 renal = system: A498 renal
CCRF-CEM leukemia = system: CCRF-CEM leukemia
MOLT-4 leukemia = system: MOLT-4 leukemia
SR leukemia = system: SR leukemia
RPMI-8226 leukemia = system: RPMI-8226 leukemia
OVCAR-8 ovarian = system: OVCAR-8 ovarian
OVCAR-5 ovarian = system: OVCAR-5 ovarian
OVCAR-4 ovarian = system: OVCAR-4 ovarian
SK-OV-3 ovarian = system: SK-OV-3 ovarian
IGROV1 ovarian = system: IGROV1 ovarian
OVCAR-3 ovarian = system: OVCAR-3 ovarian
HS 578T breast = system: HS 578T breast
NCI/ADR-RES ovarian = system: NCI/ADR-RES ovarian
TK-10 renal = system: TK-10 renal

Structure (SMILES) | growth (SK-MEL-2 melanoma) | growth (EKVX NSCLC) | growth (SN12C renal) | growth (UO-31 renal) | growth (ACHN renal) | growth (CAKI-1 renal) | growth (A498 renal) | growth (CCRF-CEM leukemia) | growth (MOLT-4 leukemia) | growth (SR leukemia) | growth (RPMI-8226 leukemia) | growth (OVCAR-8 ovarian) | growth (OVCAR-5 ovarian) | growth (OVCAR-4 ovarian) | growth (SK-OV-3 ovarian) | growth (IGROV1 ovarian) | growth (OVCAR-3 ovarian) | growth (HS 578T breast) | growth (NCI/ADR-RES ovarian) | growth (TK-10 renal)
NCCSSC/C=C\CSSCCN | 113% (inactive) | 123% (inactive) | 98.6% (inactive) | 80% (inactive) | 110% (inactive) | 101% (inactive) | 88.9% (inactive) | 95.8% (inactive) | 98% (inactive) | 107% (inactive) | 94.9% (inactive) | 97% (inactive) | 121% (inactive) | 103% (inactive) | 99.8% (inactive) | 115% (inactive) | 109% (inactive) | 93% (inactive) | 107% (inactive) | –
CCCC(=O)OCC(COC(=O)CCC)OC(=O)CCC | 99.2% (inactive) | 93.7% (inactive) | 96.9% (inactive) | 87.3% (inactive) | – | 94.8% (inactive) | 104% (inactive) | 95.4% (inactive) | 102% (inactive) | 105% (inactive) | 98.1% (inactive) | 101% (inactive) | 102% (inactive) | 97.6% (inactive) | 103% (inactive) | 105% (inactive) | 105% (inactive) | 98.6% (inactive) | 100% (inactive) | 99.4% (inactive)
O=c1[nH]c(=O)n(C2OC(CO)C(O)C2O)cc1I (centres undefined) | 124% (inactive) | 100% (inactive) and 98.9% (inactive) | 94.8% (inactive) and 99% (inactive) | 77.7% (inactive) and 87.1% (inactive) | 111% (inactive) and 117% (inactive) | 95.9% (inactive) and 97.9% (inactive) | 97.5% (inactive) and 120% (inactive) | 95.5% (inactive) | 84.8% (inactive) and 111% (inactive) | 96.1% (inactive) and 114% (inactive) | 107% (inactive) | 98.9% (inactive) and 95.7% (inactive) | 107% (inactive) and 104% (inactive) | 100% (inactive) and 102% (inactive) | 110% (inactive) and 102% (inactive) | 103% (inactive) and 106% (inactive) | 117% (inactive) and 121% (inactive) | 108% (inactive) and 98.3% (inactive) | 109% (inactive) and 97.4% (inactive) | –
O=C(O)C1CSCN1 (centres undefined) | 110% (inactive) and 84.4% (inactive) | 102% (inactive) and 101% (inactive) | 100% (inactive) | 81.3% (inactive) and 88.6% (inactive) | 101% (inactive) and 97.9% (inactive) | 92.9% (inactive) and 91.4% (inactive) | 113% (inactive) and 103% (inactive) | 100% (inactive) and 121% (inactive) | 75.9% (inactive) and 106% (inactive) | 97.4% (inactive) | 106% (inactive) and 105% (inactive) | 113% (inactive) and 98.8% (inactive) | 118% (inactive) and 88.8% (inactive) | 112% (inactive) and 102% (inactive) | 105% (inactive) and 94.9% (inactive) | 106% (inactive) | 120% (inactive) and 107% (inactive) | 136% (inactive) and 112% (inactive) | 108% (inactive) and 87.2% (inactive) | –
CCCCCc1cc[n+](CC(=O)c2ccccc2)cc1 | 101% (inactive) and 104% (inactive) | 90.4% (inactive) | 99.8% (inactive) and 103% (inactive) | 85.6% (inactive) and 91.3% (inactive) | 102% (inactive) | 98.7% (inactive) | 87.5% (inactive) and 85.7% (inactive) | 92.2% (inactive) and 99.4% (inactive) | 104% (inactive) and 109% (inactive) | 115% (inactive) and 100% (inactive) | 104% (inactive) and 107% (inactive) | 97.2% (inactive) and 99.3% (inactive) | 97.6% (inactive) and 101% (inactive) | 110% (inactive) and 85.2% (inactive) | 101% (inactive) and 105% (inactive) | 91.6% (inactive) and 108% (inactive) | 94.9% (inactive) and 105% (inactive) | 106% (inactive) | 98.6% (inactive) and 103% (inactive) | –
Cc1onc(-c2c(F)cccc2Cl)c1-c1ncc(-c2ccc(Cl)cc2)o1 | 104% (inactive) and 80% (inactive) | 53% (inactive) | 71.9% (inactive) and 37.3% (inactive) | 53.4% (inactive) and 37.7% (inactive) | 46.1% (inactive) and 31.3% (inactive) | 14% (inactive) and 32% (inactive) | 69.8% (inactive) and 85.8% (inactive) | 41.5% (inactive) | 42.4% (inactive) and 16.1% (inactive) | 11% (inactive) | 26.2% (inactive) and 23.4% (inactive) | 55.7% (inactive) and 35.5% (inactive) | 73.5% (inactive) and 68.1% (inactive) | 80.9% (inactive) and 47.9% (inactive) | 71% (inactive) and 61.4% (inactive) | 49.1% (inactive) and 33.3% (inactive) | 63.4% (inactive) and 45.9% (inactive) | 84.8% (inactive) and 57.3% (inactive) | 57.4% (inactive) and 27.2% (inactive) | –
O=C1c2ccccc2CN1c1ccccc1 | 70.6% (inactive) | 113% (inactive) | 90.5% (inactive) | 121% (inactive) | – | 102% (inactive) | 101% (inactive) | 106% (inactive) | 85.2% (inactive) | 84.5% (inactive) | 107% (inactive) | 104% (inactive) | 98% (inactive) | 99.3% (inactive) | 105% (inactive) | 123% (inactive) | 108% (inactive) | 115% (inactive) | 105% (inactive) | 94.3% (inactive)
Clc1ccc(/C=C/c2ccc3ccccc3n2)cc1 | 10.7% (inactive) and 89.2% (inactive) | 57.6% (inactive) and 58.7% (inactive) and 66.2% (inactive) | 43.8% (inactive) and 97.7% (inactive) and 85.7% (inactive) | 69.7% (inactive) and 68.4% (inactive) and 58.1% (inactive) | – | 47.7% (inactive) and 68% (inactive) and 84.7% (inactive) | 61% (inactive) and 135% (inactive) and 114% (inactive) | 8.05% (active) and 97.1% (inactive) and 89.3% (inactive) | 30.9% (inactive) and 41.9% (inactive) and 76% (inactive) | 29% (inactive) and 59.4% (inactive) | – | 28.9% (inactive) and 86.1% (inactive) and 109% (inactive) | 35.6% (inactive) and 92.6% (inactive) and 74.5% (inactive) | 79% (inactive) and 88.3% (inactive) and 86.5% (inactive) | 20.4% (inactive) and 83% (inactive) and 84.6% (inactive) | 52.6% (inactive) and 27.6% (inactive) and 75.1% (inactive) | -20.4% (active) and 106% (inactive) and 92.8% (inactive) | – | 83.6% (inactive) and 92% (inactive) and 79.4% (inactive) | 15.3% (inactive) and 132% (inactive) and 86.7% (inactive)
O=C1CCC(=O)N1CC1CC2CCC1C2 (centres undefined) | 97.5% (inactive) and 111% (inactive) | 99% (inactive) and 83.1% (inactive) | 94% (inactive) and 82.3% (inactive) | 101% (inactive) and 95.5% (inactive) | 100% (inactive) and 92.2% (inactive) | 67.2% (inactive) and 91.1% (inactive) | 119% (inactive) and 103% (inactive) | 95.1% (inactive) and 104% (inactive) | 54.1% (inactive) and 111% (inactive) | 84.7% (inactive) and 78.9% (inactive) | 71.3% (inactive) and 114% (inactive) | 98.8% (inactive) and 96.1% (inactive) | 93.8% (inactive) and 90.8% (inactive) | 91.1% (inactive) and 97.4% (inactive) | -56.3% (active) and 84% (inactive) | 105% (inactive) and 107% (inactive) | 106% (inactive) and 101% (inactive) | – | – | –
Cc1ccc(NC(=S)N/C=C(\c2ccccc2)S(=O)Cc2ccccc2)c(C)c1 (centres undefined) | 103% (inactive) | 86.7% (inactive) | 98.9% (inactive) | 80.2% (inactive) | 103% (inactive) | 87.5% (inactive) | 103% (inactive) | 97.3% (inactive) | 94.3% (inactive) | 96.5% (inactive) | 94% (inactive) | 99.2% (inactive) | 97% (inactive) | 91.3% (inactive) | 100% (inactive) | 112% (inactive) | 106% (inactive) | 94.8% (inactive) | – | –
Nc1nc(N)c2cc(S(=O)(=O)c3ccccc3)ccc2n1 | 80.2% (inactive) and 126% (inactive) | 47.4% (inactive) and 51.2% (inactive) | 29.2% (inactive) and 41.4% (inactive) | 35.3% (inactive) and 61.5% (inactive) | 24% (inactive) and 29.6% (inactive) | 21.3% (inactive) and 22.4% (inactive) | 57.2% (inactive) and 94.4% (inactive) | 37.9% (inactive) and 29.7% (inactive) | 32.8% (inactive) and 49.8% (inactive) | 22% (inactive) and 47.4% (inactive) | 51% (inactive) and 54.5% (inactive) | 38% (inactive) and 43.5% (inactive) | 39.2% (inactive) and 75.8% (inactive) | 54% (inactive) | 62.1% (inactive) and 52.1% (inactive) | 36.6% (inactive) and 58.6% (inactive) | 53.9% (inactive) and 59.7% (inactive) | 65.8% (inactive) and 73.4% (inactive) | 41.2% (inactive) and 50.2% (inactive) | –

From PubChem BioAssay (NCI)
